Test results taken from PubChem BioAssay (Tox21).
Results filed as inconclusive are left out. Where a call stands in place of a potency, no number is given. A number with no mark means an inactive call. Calls of active or inactive are those of the source. Unless noted, calls follow the shape of the dose curve; as a rule, active = well fitted curve in the direction sought with a large enough effect in the repeat runs; inconclusive = weak or mixed curves; inactive = no such curve, though single readings can be large; an effect the other way counts as inactive or inconclusive.

Assays:
[1] = qHTS assay to identify aromatase inhibitors - cell viability counter screen (AID 743084);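 also: cells stimulated with testosterone during compound exposure; nearly all actives have a fitted effect of over 55% in size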; also: potency is read from the fitted curve at half-maximal effect
[2] = molecular target: Aryl hydrocarbon receptor (Homo sapiens) (UniProt P35869); experiment: qHTS assay to identify small molecule that activate the aryl hydrocarbon receptor (AhR) signaling pathway (AID 743085); also: nearly all actives have a fitted effect of over 15% in size; also: potency is read from the fitted curve at half-maximal effect;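 as to activation: HG2L7.5c1 human HepG2 liver cells with stably integrated DRE-driven firefly reporter; series mostly up to about 70 µM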
Chain of Aryl hydrocarbon receptor (Homo sapiens) (P35869 whole entry, looked up): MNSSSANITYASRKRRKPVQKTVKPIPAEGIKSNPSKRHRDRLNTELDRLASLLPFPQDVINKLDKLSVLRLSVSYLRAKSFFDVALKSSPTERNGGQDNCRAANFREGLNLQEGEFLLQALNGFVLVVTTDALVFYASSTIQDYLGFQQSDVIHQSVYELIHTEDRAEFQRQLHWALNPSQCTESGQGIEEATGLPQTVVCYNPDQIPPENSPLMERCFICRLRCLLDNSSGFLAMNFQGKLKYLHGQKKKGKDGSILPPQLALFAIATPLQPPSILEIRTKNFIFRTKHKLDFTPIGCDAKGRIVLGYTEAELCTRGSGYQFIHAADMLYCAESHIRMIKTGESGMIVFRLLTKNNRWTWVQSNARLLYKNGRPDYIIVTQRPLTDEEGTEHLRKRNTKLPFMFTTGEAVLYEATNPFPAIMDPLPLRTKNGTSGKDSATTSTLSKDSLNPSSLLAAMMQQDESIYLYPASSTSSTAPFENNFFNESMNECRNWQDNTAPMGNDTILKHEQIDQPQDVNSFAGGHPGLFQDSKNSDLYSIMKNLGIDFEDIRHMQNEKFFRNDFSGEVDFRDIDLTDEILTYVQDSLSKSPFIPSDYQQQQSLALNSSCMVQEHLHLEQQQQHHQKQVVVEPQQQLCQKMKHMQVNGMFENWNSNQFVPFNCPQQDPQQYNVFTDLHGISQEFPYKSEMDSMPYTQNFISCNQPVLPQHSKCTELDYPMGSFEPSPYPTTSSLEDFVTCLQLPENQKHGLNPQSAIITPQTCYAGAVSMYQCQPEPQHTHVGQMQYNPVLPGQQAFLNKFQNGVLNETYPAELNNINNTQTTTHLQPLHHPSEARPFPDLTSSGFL
Procedure, shortened: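 Luminescence (ONE-Glo) from a dioxin-responsive-element luciferase reporter in HG2L7.5c1 HepG2 cells after 24 hr compound exposure at 37C; viability measured by CellTiter-Fluor fluorescence beforehand.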

[3] = qHTS assay to identify small molecule that activate the aryl hydrocarbon receptor (AhR) signaling pathway - cell viability counter screen (AID 743086); also: nearly all actives have a fitted effect of over 45% in size; also: potency is read from the fitted curve at half-maximal effect
Procedure, shortened: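 HepG2-AhR-luc (HG2L7.5c1) cells, 4000/well, treated 24 h at 37 C with compound; viability measured as CellTiter-Fluor fluorescence after 30 min in the same wells as the luciferase read.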

[4] = molecular target: Peroxisome proliferator-activated receptor gamma (Homo sapiens) (UniProt P37231); experiment: qHTS assay to identify small molecule agonists of the peroxisome proliferator-activated receptor gamma (PPARg) signaling pathway (AID 743094; active = well fitted activation curve with a large enough effect in the signal ratio in the repeat runs, not every such curve was filed as active; the % refers to the signal ratio)
Chain of Peroxisome proliferator-activated receptor gamma (Homo sapiens) (P37231 whole entry, looked up): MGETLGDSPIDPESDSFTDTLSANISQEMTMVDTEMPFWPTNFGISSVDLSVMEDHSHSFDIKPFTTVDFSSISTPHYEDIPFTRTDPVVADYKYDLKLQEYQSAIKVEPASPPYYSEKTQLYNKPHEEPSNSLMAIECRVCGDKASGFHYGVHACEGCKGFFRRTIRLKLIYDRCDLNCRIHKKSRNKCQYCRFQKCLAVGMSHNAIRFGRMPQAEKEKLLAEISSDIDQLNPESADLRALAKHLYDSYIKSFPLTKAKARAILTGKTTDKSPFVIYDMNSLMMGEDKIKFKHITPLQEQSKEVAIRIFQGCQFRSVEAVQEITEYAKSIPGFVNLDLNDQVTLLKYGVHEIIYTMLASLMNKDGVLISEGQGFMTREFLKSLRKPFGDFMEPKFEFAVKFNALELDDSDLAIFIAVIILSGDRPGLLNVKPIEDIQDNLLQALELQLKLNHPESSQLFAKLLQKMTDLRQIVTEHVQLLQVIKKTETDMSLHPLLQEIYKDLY
Procedure, shortened: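 Cell-based bla reporter, HEK293H background, PPARg-driven UAS. Pre-incubation 5 h, 37C, 5% CO2. Compound 17 h, 37C. Substrate 1 h RT; fluorescence.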

[5] = qHTS assay to identify small molecule phospholipidosis (PLD) inducers (AID 1259344; active = well fitted curve in the direction sought with a large enough effect; an effect the other way counts as inactive or inconclusive)
Procedure, shortened: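 Image-based: LipidTOX Red pit count/intensity per well and per cell; HepG2, 24 h compound at 37 C, PFA fixation, Hoechst counterstain.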

[6] = molecular target: Nuclear receptor subfamily 1 group I member 2 (Rattus norvegicus) (UniProt Q9R1A7); experiment: Rat pregnane X receptor (rPXR) activation by small molecules, qHTS assay (AID 1346983); settings: rPXR luciferase reporter cells, One-Glo luminescence, 24 h; max activation: stronger effect = higher value; also: nearly all actives have a fitted effect of over 20% in size; also: potency is read from the fitted curve at half-maximal effect
Chain of Nuclear receptor subfamily 1 group I member 2 (Rattus norvegicus) (Q9R1A7 whole entry, looked up): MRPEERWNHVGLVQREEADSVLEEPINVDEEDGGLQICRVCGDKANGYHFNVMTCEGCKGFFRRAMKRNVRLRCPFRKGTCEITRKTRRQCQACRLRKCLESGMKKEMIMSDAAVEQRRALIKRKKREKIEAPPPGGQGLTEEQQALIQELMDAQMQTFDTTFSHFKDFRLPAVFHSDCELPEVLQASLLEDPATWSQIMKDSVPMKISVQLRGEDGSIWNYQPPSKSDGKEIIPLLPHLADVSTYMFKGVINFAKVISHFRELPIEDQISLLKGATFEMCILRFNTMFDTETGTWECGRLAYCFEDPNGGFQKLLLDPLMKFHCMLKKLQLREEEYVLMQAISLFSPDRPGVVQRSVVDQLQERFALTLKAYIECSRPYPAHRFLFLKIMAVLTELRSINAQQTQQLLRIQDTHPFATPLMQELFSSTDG
Procedure, shortened: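 Cell-based rPXR activation assay: rPXR cells, 2,000 per well, rested 5hr at 37 C, then exposed to compounds in DMSO for 24 hr at 37 C. Luciferase activity read by One-Glo luminescence after 30 min at room temperature.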

[7] = molecular target: Nuclear receptor subfamily 1 group I member 2 (Homo sapiens) (UniProt O75469); experiment: CYP3A4 induction through human pregnane X receptor (PXR) by small molecules, qHTS assay (AID 1346984); also: nearly all actives have a fitted effect of over 40% in size; also: potency is read from the fitted curve at half-maximal effect
Procedure, shortened: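 Human PXR activation is tracked via CYP3A4 promoter-luciferase in DPX-2 (HepG2) cells. Compounds treat cells for 24hr at 37C, and luminescence is read after One-Glo.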

[8] = molecular target: Nuclear receptor subfamily 1 group I member 2 (Homo sapiens) (UniProt O75469); experiment: Human pregnane X receptor (PXR) activation by small molecules, qHTS assay (AID 1346985); also: nearly all actives have a fitted effect of over 40% in size; also: potency is read from the fitted curve at half-maximal effect
Procedure, shortened: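 DPX-2 cells (HepG2 co-transfected with a PXR response element and a CYP3A4-promoter luciferase construct) were seeded at 2,000 per well, rested 5 hr at 37C, then exposed to DMSO-dissolved compounds for 24 hr. Activation was read as luciferase luminescence.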

SMILES	Potency [1]	Potency [2]	Potency [3]	Potency [4]	Potency [5]	max activation [6]	Potency [7]	Potency [8]	Potency [6]
O=C1CCC(=O)N1CO	inactive	inactive	inactive	inactive	inactive	-2.21%	inactive	inactive	–
CCCc1ccc(C(=O)O)cc1	inactive	inactive	inactive	inactive	inactive	-2.43%	inactive	inactive	–
CC(C)[C@@H]1CC[C@@H](C)C[C@H]1OC(=O)c1ccccc1O	inactive	inactive	inactive	inactive	inactive	-0.772%	inactive	inactive	–
Cc1nc(NS(=O)(=O)c2ccc(N)cc2)nc(C)c1Br	inactive	inactive	inactive	inactive	inactive	-1.45%	inactive	inactive	–
Oc1cc(O)cc(O)c1	inactive	inactive	inactive	inactive	inactive	-1.47%	inactive	inactive	–
CN(C)c1ccc(C(=C2C=CC(=[N+](C)C)C=C2)c2c(O)c(S(=O)(=O)[O-])cc3cc(S(=O)(=O)O)ccc23)cc1	29.8 µM (active)	inactive	26.6 µM (active)	inactive	inactive	-15.3%	inactive	inactive	–
CCCCC[C@H](O)/C=C/[C@@H]1[C@H]2C/C(=C/CCCC(=O)O)O[C@H]2C[C@H]1O	inactive	inactive	inactive	inactive	inactive	-0.736%	inactive	inactive	–
CC[C@H](C)[C@@H]1NC(=O)[C@H](Cc2ccc(O)cc2)NC(=O)[C@@H](N)CSSC[C@@H](C(=O)N2CCC[C@H]2C(=O)N[C@@H](CC(C)C)C(=O)NCC(N)=O)NC(=O)[C@H](CC(N)=O)NC(=O)[C@H](CCC(N)=O)NC1=O	inactive	inactive	inactive	inactive	inactive	0.0402%	inactive	inactive	–
CC1(C)S[C@@H]2[C@H](NC(=O)[C@H](NC(=O)N3CCN(S(C)(=O)=O)C3=O)c3ccccc3)C(=O)N2[C@H]1C(=O)O	inactive	inactive	inactive	inactive	inactive	-9.82%	inactive	inactive	–
O=S(=O)(O)CCCS(=O)(=O)O	inactive	inactive	inactive	inactive	inactive	-2.5%	inactive	inactive	–
C[C@]12CC[C@@H]3c4ccc(O)cc4CC[C@H]3[C@@H]1CC[C@@H]2OP(=O)(O)O	inactive	inactive	inactive	inactive	inactive	0.522%	inactive	inactive	–
COc1c(O[C@@H]2O[C@H](CO)[C@@H](O)[C@H](O)[C@H]2O)cc2c(c1OC)-c1ccc(SC)c(=O)cc1[C@@H](NC(C)=O)CC2	inactive	inactive	inactive	inactive	inactive	-2.99%	inactive	inactive	–
CC(C)NCC(O)COc1ccccc1-n1cccc1 (centres undefined)	inactive	inactive	inactive	inactive	inactive	1.86%	inactive	inactive	–
Cc1ccc(S(=O)(=O)NC(=O)N[C@@H](C)Cc2ccccc2)cc1	inactive	inactive	inactive	inactive	inactive	4.79%	inactive	inactive	–
CCN(CC)CCOc1ccccc1OC	inactive	inactive	inactive	inactive	inactive	-0.861%	inactive	inactive	–
CC(=O)N[C@@H](C=O)[C@@H](O)[C@H](O)[C@H](O)CO	inactive	inactive	inactive	inactive	inactive	-0.914%	inactive	inactive	–
Cc1cccc(Nc2ncccc2C(=O)O)c1C	inactive	29.8 µM (active)	inactive	inactive	inactive	-0.253%	inactive	inactive	–
COC(F)(F)C(Cl)Cl	inactive	inactive	inactive	inactive	inactive	0.553%	inactive	inactive	–
CS(=O)(=O)c1ccc(C2=C(c3ccccc3)C(=O)OC2)cc1	inactive	inactive	inactive	inactive	inactive	-0.681%	inactive	inactive	–

SMILES	Potency [1]	Potency [2]	Potency [3]	Potency [4]	Potency [5]	max activation [6]	Potency [7]	Potency [8]	Potency [6]
CC(=O)O[C@]1(C(C)=O)CC[C@H]2[C@@H]3CCC4=CC(=O)CC[C@]4(C)[C@@]3(F)[C@@H](O)C[C@@]21C	inactive	inactive	inactive	inactive	inactive	–	inactive	inactive	3.55 µM (active)
OC1OC[C@@H](O)[C@H](O)[C@@H]1O (some centres undefined)	inactive	inactive	inactive	inactive	inactive	0.988%	inactive	inactive	–
COc1ccccc1N1CCN(CCCC(=O)c2ccc(F)cc2)CC1	inactive	10.6 µM (active)	inactive	inactive	inactive	8.11%	6.31 µM (active)	7.94 µM (active)	–
CN[C@@H]1[C@H](O[C@H]2[C@H](O[C@H]3[C@H](O)[C@@H](O)[C@H](N=C(N)N)[C@@H](O)[C@@H]3N=C(N)N)O[C@@H](C)[C@]2(O)C=O)O[C@@H](CO)[C@H](O)[C@H]1O	inactive	inactive	inactive	inactive	inactive	-1.83%	inactive	inactive	–
OCCO[C@@H]1[C@@H](O)[C@H](O)[C@@H](CO)O[C@@H]1O	inactive	inactive	inactive	inactive	inactive	-3.49%	inactive	inactive	–
NCCCC[C@H](N)C(=O)O	inactive	inactive	inactive	inactive	inactive	-0.992%	inactive	inactive	–
COC(=O)CCC[N+](C)(C)C	inactive	inactive	inactive	inactive	inactive	-0.156%	inactive	inactive	–
O=C1NC(=O)[C@H]2[C@@H]1[C@@H]1C=C[C@H]2C1	inactive	inactive	inactive	inactive	inactive	-2.18%	inactive	inactive	–
COc1cc(/C=C/C(=O)N2CCN(CC(=O)N3CCCC3)CC2)cc(OC)c1OC	inactive	inactive	inactive	inactive	inactive	0.536%	inactive	inactive	–
Cc1ccccc1OCC(O)CNCCOc1ccc(C(N)=O)cc1 (centres undefined)	inactive	inactive	inactive	inactive	inactive	-2.29%	inactive	inactive	–
CCCCC(=O)N(Cc1ccc(-c2ccccc2-c2nn[nH]n2)cc1)[C@@H](C(=O)O)C(C)C	inactive	inactive	inactive	inactive	inactive	-1.58%	inactive	inactive	–
CC(C)CCC[C@@H](C)[C@H]1CC(=O)C2=C3CC[C@H]4C[C@@H](O)CC[C@]4(C)[C@H]3CC[C@@]21C	inactive	inactive	inactive	inactive	inactive	-2.36%	inactive	inactive	–
Cn1c(=O)c2c(ncn2CCOC(=O)C(C)(C)Oc2ccc(Cl)cc2)n(C)c1=O	inactive	inactive	inactive	inactive	inactive	-1.7%	inactive	inactive	–
CC(=O)Oc1c(C)cc(OCC(O)CNC(C)C)c(C)c1C (centres undefined)	inactive	inactive	inactive	inactive	inactive	-4.59%	inactive	inactive	–
CC(=O)N[C@@H]([C@@H](O)[C@H](O)[C@H](O)CO)[C@@H](O)CC(=O)C(=O)O	inactive	inactive	inactive	inactive	inactive	-0.275%	inactive	inactive	–
CC(=O)N(CC(C)C(=O)O)c1c(I)cc(I)c(N)c1I (centres undefined)	inactive	inactive	inactive	inactive	inactive	-1.91%	inactive	inactive	–
CN[C@@H]1[C@H](O[C@H]2[C@H](O[C@H]3[C@H](O)[C@@H](O)[C@H](N=C(N)N)[C@@H](O)[C@@H]3N=C(N)N)O[C@@H](C)[C@]2(O)CO)O[C@@H](CO)[C@H](O)[C@H]1O	inactive	inactive	inactive	inactive	inactive	-1.72%	inactive	inactive	–
CCCCCCCCCCCCCCCCCC[N+](C)(C)CCC[Si](OC)(OC)OC	inactive	inactive	inactive	inactive	inactive	6.33%	inactive	inactive	–
CCCCC/C=C\CCC(=O)N[C@H]1[C@H](Oc2c3cc4cc2Oc2ccc(cc2Cl)[C@@H](O[C@@H]2O[C@H](CO)[C@@H](O)[C@H](O)[C@H]2NC(C)=O)[C@@H]2NC(=O)[C@H](NC(=O)[C@@H]4NC(=O)[C@H]4NC(=O)[C@@H](Cc5ccc(c(Cl)c5)O3)NC(=O)[C@H](N)c3ccc(O)c(c3)Oc3cc(O)cc4c3)c3ccc(O)c(c3)-c3c(O[C@H]4O[C@H](CO)[C@@H](O)[C@H](O)[C@@H]4O)cc(O)cc3[C@@H](C(=O)O)NC2=O)O[C@H](CO)[C@@H](O)[C@@H]1O	inactive	inactive	inactive	inactive	inactive	0.769%	inactive	inactive	–
